In ChEMBL document CHEMBL3988442, “University of Dundee, Small-Polar-MMV Screening Library” (2021):
Screen size: about 38,000 compounds; about 1,200 (3.2%) showed an effect of 50% or more. The median lay at about -58%. The sample as a whole holds a higher share of strong results than the screen did.

The molecules below were run on Plasmodium falciparum (assay: Calibr Malaria Delayed Death Assay SOP). Details: concentration 4.99e-06 (unit not given; other assays of the set use mol/L).
Format: functional, organism-based
Parameters: scale not given: in the data most compounds retested in dose-response had high values
With `CCCn1ccnc1CN1CCCC(O)(CN2CCCC2)C1` (centres undefined) the “Percent Effect” value was -81.98%.
In the case of `Cc1ccc(C)c(CSc2nnc([C@@H](N)C(C)C)o2)c1.Cl`, the “Percent Effect” value is reported as -98.07%.
`Cn1ccnc1NC[C@@H]1CCC[C@@H]2CN(Cc3nccs3)C[C@@H]21.O=C(O)C(F)(F)F` was tested, and the “Percent Effect” value was -64.87%.
With `COC(=O)c1ccc(C2CC(=O)Nc3c2cnn3C)cc1` (centres undefined) the “Percent Effect” value was -67.54%.
For `COc1ccc(C(C(=O)O)N(C)CCN2CCOCC2)c(C)c1` (centres undefined), the “Percent Effect” value was -92.34%.
With `c1cnnc(N2CCCC2CNc2ncnc3ccsc23)c1` (centres undefined) the “Percent Effect” value was -78.5%.
In the case of `Cc1nc(C)n(C2CCCN(C(=O)CCc3ccccn3)C2)n1` (centres undefined), the “Percent Effect” value is reported as -132.7%.
With `Cn1cc(N2CCCC(NCc3cccc4c3OCCCO4)C2)cn1` (centres undefined) the “Percent Effect” value was -37.41%.
For `O=C(c1cccnc1)N1CCC2(CC1)CCN(Cc1ccccn1)C2=O`, the “Percent Effect” value was -24.21%.
In the case of `CCCc1nnc(N2CCN(c3ccccc3F)CC2)o1`, the “Percent Effect” value is reported as -72.7%.
In the case of `O=C(CCN1CCCC1c1cccc2c1OCCO2)N1CCOCC1` (centres undefined), the “Percent Effect” value is reported as -28.31%.
In the case of `O=C(CN1CCc2cncnc2C1)NCCOc1cccc(Cl)c1`, the “Percent Effect” value is reported as -29.73%.
In the case of `CCOC(=O)NC1CCCN(Cc2ccc(-n3cncn3)c(C)c2)C1` (centres undefined), the “Percent Effect” value is reported as -7.286%.
In the case of `Cn1ncnc1CNc1ccccc1C(=O)NC(C)(C)C`, the “Percent Effect” value is reported as -77.77%.
`Cc1cccc(CN2C(=O)CO[C@@H]3CN(Cc4cnn(C)c4)C[C@H]32)c1.O=C(O)C(F)(F)F.O=C(O)C(F)(F)F` was tested, and the “Percent Effect” value was -89.5%.
In the case of `CN1CCN(C(CNC(=O)c2ccc(Cl)cc2F)c2cccs2)CC1` (centres undefined), the “Percent Effect” value is reported as 51.8%.
With `FC1(F)CCNCC12CCN(c1ccccn1)C2` (centres undefined) the “Percent Effect” value was 56.42%.
For `CN(Cc1ccncn1)C(=O)C1(Oc2ccc(Cl)cc2)CCNCC1`, the “Percent Effect” value was -76.49%.
In the case of `O=C(Cc1ccccc1Cl)NCCN1CCC(c2cccs2)CC1`, the “Percent Effect” value is reported as 62.17%.
`FC(F)(F)CCc1ccnc(N[C@H]2CC[C@H](n3cnnc3)CC2)n1` was tested, and the “Percent Effect” value was -55.01%.
`NC1CCCCN(Cc2cc(-c3ccccc3OC(F)(F)F)no2)C1` (centres undefined) was tested, and the “Percent Effect” value was 70.63%.
In the case of `CCN1CCCC1CN(CCN(C)C)S(=O)(=O)c1cccc(C#N)c1` (centres undefined), the “Percent Effect” value is reported as 58.76%.
For `CCN(C(=O)Nc1nncs1)C(C)c1cccc(OC)c1` (centres undefined), the “Percent Effect” value was -32.07%.
`O=C(O)C1CCN(C(=O)Cn2ccc3c(Cl)cccc32)CC1` was tested, and the “Percent Effect” value was -74.89%.
In the case of `Cc1noc(Cl)c1CCC(=O)N1CCN(c2ccccc2)CC1`, the “Percent Effect” value is reported as 51.57%.
`Cc1cc2nc(C(C)C)cc(N3CCN(c4ccc(O)cc4)CC3)n2n1` was tested, and the “Percent Effect” value was -69.46%.
For `O=C(O)C(F)(F)F.O=C(c1ccccc1F)N1CCC2(CC1)CC(N1CCCC1)CO2` (centres undefined), the “Percent Effect” value was -57.39%.
`CCSc1ccc(C(=O)NCCc2nnc(-c3ccco3)[nH]2)cn1` was tested, and the “Percent Effect” value was -77.1%.
For `O=C(NCCc1ccccn1)[C@@H]1CC[C@@H]2[C@@H](CCN2Cc2ccoc2)O1.O=C(O)C(F)(F)F.O=C(O)C(F)(F)F`, the “Percent Effect” value was -61.1%.
`CC(=O)Nn1ccc2c(nnc3c(-c4ccc(F)cc4)cnn32)c1=O` was tested, and the “Percent Effect” value was -66.29%.
In the case of `CC(C)(C)n1cc(C2=CCN(CCNC(=O)c3ccccc3)CC2)cn1`, the “Percent Effect” value is reported as 15.76%.
With `O=C(NCCN1CCCC1)c1cc2c(s1)CCN2C(=O)c1ccccc1` the “Percent Effect” value was -40.79%.
For `CCc1cnc(N2C[C@@H]3[C@@H](C(=O)N(C)C)CCS(=O)(=O)[C@@H]3C2)nc1`, the “Percent Effect” value was -56.54%.
With `Cc1nc(NCc2ccc(C)o2)cc(C2CCNCC2)n1` the “Percent Effect” value was -133.8%.
`CCN(CC)CC1CN(Cc2ccc(C)s2)Cc2nccn2C1.O=C(O)C(F)(F)F.O=C(O)C(F)(F)F` (centres undefined) was tested, and the “Percent Effect” value was 66.72%.
In the case of `FC(F)(F)c1cccc(C2(CNCc3ccncc3)CCOCC2)c1`, the “Percent Effect” value is reported as 48.98%.
`CCS(=O)(=O)c1ccccc1C(=O)N1CCCC(n2cccn2)C1` (centres undefined) was tested, and the “Percent Effect” value was -21.75%.
`Cc1ccc2c(n1)N(CCN(C)C)CCN(Cc1c(C)noc1C)C2.O=C(O)C(F)(F)F.O=C(O)C(F)(F)F.O=C(O)C(F)(F)F` was tested, and the “Percent Effect” value was 61.92%.
In the case of `CN(CC1(O)CCCN(Cc2cccc(F)c2F)C1=O)C1CCCCC1` (centres undefined), the “Percent Effect” value is reported as 63.45%.
In the case of `COc1cc(C#N)ccc1OC12CCCN(CC1)C2` (centres undefined), the “Percent Effect” value is reported as -68.61%.
With `CCOCc1nc2c(c(N3CCN4CCCC4C3)n1)CCNCC2` (centres undefined) the “Percent Effect” value was -33.92%.
With `CN(C)c1ccc(C(=O)NCC2(c3ccccc3)CCOCC2)cc1` the “Percent Effect” value was -48.74%.
`Cc1nn(C)c2nc(N3CCCC3c3nccs3)sc12` (centres undefined) was tested, and the “Percent Effect” value was -63.74%.
With `CN(Cc1ccco1)C[C@H]1OC[C@@H]2CCN(Cc3ccncc3)C[C@@H]21.O=C(O)C(F)(F)F.O=C(O)C(F)(F)F.O=C(O)C(F)(F)F` the “Percent Effect” value was -2.031%.
With `CC(C)(C)c1cn2c(n1)C(CNCc1ccccn1)CCC2` (centres undefined) the “Percent Effect” value was 92.56%.
In the case of `CN(C)S(=O)(=O)N1CCCC(c2cccc(Cc3ccc(Cl)cc3)n2)C1` (centres undefined), the “Percent Effect” value is reported as -15.18%.
`Cc1ncnc2c1CCN(CC(=O)N(C)C)CC2.O=C(O)C(F)(F)F` was tested, and the “Percent Effect” value was -30.27%.
In the case of `Cc1ccc(CN2CCN(CC(=O)Nc3ccc4nsnc4c3)CC2)o1`, the “Percent Effect” value is reported as -102.5%.
`COCC(Nc1nc(N(C)C)nc2c1CCNCC2)c1ccccn1` (centres undefined) was tested, and the “Percent Effect” value was -46.74%.
